From PubChem BioAssay (NCI)
Compounds without any hit were thinned out: in the full panel of roughly 83,000, 20% have a hit.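 Assay: single dose, 48 h. Readout: percent growth (0 = no net growth; negative = cell death). Active: <10.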 A number with no mark means an inactive call. Active and inactive are the calls of the source.

Tests used:
Assay in all cases: NCI-60 one-dose screen, 48 h (100 = growth as untreated, 0 = no growth, -100 = all killed)
Settings in all cases: 10 µM unless noted
HT29 colon = tested on: HT29 colon
SNB-75 CNS = tested on: SNB-75 CNS
SNB-19 CNS = tested on: SNB-19 CNS
U251 CNS = tested on: U251 CNS
PC-3 prostate = tested on: PC-3 prostate
SK-MEL-5 melanoma = tested on: SK-MEL-5 melanoma
UACC-62 melanoma = tested on: UACC-62 melanoma
LOX IMVI melanoma = tested on: LOX IMVI melanoma
SK-MEL-28 melanoma = tested on: SK-MEL-28 melanoma
SK-MEL-2 melanoma = tested on: SK-MEL-2 melanoma
SN12C renal = tested on: SN12C renal
UO-31 renal = tested on: UO-31 renal
TK-10 renal = tested on: TK-10 renal
ACHN renal = tested on: ACHN renal
A498 renal = tested on: A498 renal
MOLT-4 leukemia = tested on: MOLT-4 leukemia
SR leukemia = tested on: SR leukemia
EKVX NSCLC = tested on: EKVX NSCLC
CAKI-1 renal = tested on: CAKI-1 renal
CCRF-CEM leukemia = tested on: CCRF-CEM leukemia

Structure (SMILES) | growth (HT29 colon) | growth (SNB-75 CNS) [%] | growth (SNB-19 CNS) [%] | growth (U251 CNS) | growth (PC-3 prostate) | growth (SK-MEL-5 melanoma) | growth (UACC-62 melanoma) | growth (LOX IMVI melanoma) | growth (SK-MEL-28 melanoma) [%] | growth (SK-MEL-2 melanoma) | growth (SN12C renal) [%] | growth (UO-31 renal) | growth (TK-10 renal) | growth (ACHN renal) | growth (A498 renal) [%] | growth (MOLT-4 leukemia) | growth (SR leukemia) | growth (EKVX NSCLC) [%] | growth (CAKI-1 renal) | growth (CCRF-CEM leukemia)
CC(C)(C)c1cc(O)c(O)c(C(C)(C)C)c1 | 53.9% | 60.8 | 56.9 | 36% | 39.3% | 70.4% | 33% | 47.3% | 74.9 | 76.6% | 60.3 | 27.3% | 35.8% | 18.3% | 60.6 | 6.61% (active) | 11.2% | – | – | –
COc1ccc(C(=O)/C=C/c2c(Cl)nc3c(c(C)nn3-c3ccccc3)c2-c2ccc(Br)cc2)cc1 | 100% | 88.2 | 101 | 110% | 107% | 101% | 91.8% | 96.4% | – | 93.8% | 99.4 | 88.1% | 106% | 101% | 112 | – | – | 109 | 100% | –
Nc1nc(Cl)c2[nH]cnc2n1 | 110% | 79.6 | 92.9 | 97.6% | 122% | 105% | 100% | 105% | – | 85.4% | 92.4 | 93.5% | 103% | 96.4% | 95.1 | 114% | 95.6% | 99.5 | 89.4% | 115%
COc1ccc2nc(NC(=O)c3cc(-c4ccc(F)cc4)n4nc(-c5ccccc5)cc4n3)sc2c1 | 92.5% | 80.4 | 83.3 | 64.2% | 63.7% | 55.5% | 67.9% | 67.9% | 73.1 | – | 88.6 | 73.6% | 134% | 67.5% | 83.4 | 96.1% | 77.5% | 79.5 | 77.5% | 64.1%
O=C(c1ccccc1)c1ccco1 | 103% | 80.3 | 93.1 | 99.1% | 95.4% | 106% | 93% | 89.8% | 111 | 104% | 88.4 | 88.7% | 96% | 98.9% | 109 | 91.7% | 106% | – | – | 93.3%
CSc1nc2c(c(=O)[nH]1)C(c1ccc(Cl)cc1)C1=C(N2)/C(=C/c2ccc(Cl)cc2)CNC1 (configuration not stated) | -36.6% (active) | 51.9 | 46.8 | -16.1% (active) | 42% | 77.1% | 89.2% | -61.3% (active) | 87.9 | 78.4% | 39.7 | 16.8% | 78.9% | 72.5% | 18.3 | 18.7% | -16.2% (active) | – | 76.8% | –
S=C1SCN(Cc2ccccc2)CN1Cc1ccco1 | 27.4% | 92.1 | 101 | 97.3% | 90.3% | 87.3% | 91.6% | 81.6% | 105 | 81.1% | 93.5 | 78.6% | 28.7% | 107% | – | 51.6% | 22% | – | 96.7% | 10.8%
CC(C)C/C(=N\NC(=O)c1ccncc1)c1cc(Cl)ccc1O | 31.1% | 44.7 | 31.3 | 25.1% | 22.4% | 0.654% (active) | 6.43% (active) | 3.98% (active) | – | 7.55% (active) | 26.3 | 10.9% | 15.4% | 13.3% | 49.5 | 3.56% (active) | 6.34% (active) | 25.7 | 3.32% (active) | 7.99% (active)
O=C1/C(=C/c2ccc([N+](=O)[O-])o2)Oc2ccc(Cl)cc21 | -15.3% (active) | 66.5 | 91.9 | 50.2% | -5.46% (active) | 18.4% | -89% (active) | -61.8% (active) | 11.2 | -45.6% (active) | – | -86.1% (active) | -59.8% (active) | -61% (active) | 108 | -12.4% (active) | 5.52% (active) | – | 3.65% (active) | -23.4% (active)
